# About 83,000 compounds went through this panel and 20% of them were active in at least one assay; those are over-represented in the sample as a whole.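 96-well plates, one dose, 48 hours. Percent growth reported; active if below 10.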 Unmarked numbers belong to inactive results. Active and inactive are the calls of the source.
# Assays:
# Assay in all cases: NCI-60 one-dose screen, 48 h (100 = growth as untreated, 0 = no growth, -100 = all killed)
# NCI-H23 lung = conditions: 10 µM unless noted
# NCI-H226 lung = conditions: 10 µM unless noted
# DU-145 prostate = conditions: 10 µM unless noted
# SF-268 CNS = conditions: 10 µM unless noted
# M14 melanoma = conditions: 10 µM unless noted
# HCT-15 colon = conditions: 10 µM
# SNB-75 CNS = conditions: 10 µM unless noted
# U251 CNS = conditions: 10 µM unless noted
# PC-3 prostate = conditions: 10 µM unless noted
# OVCAR-8 ovarian = conditions: 10 µM unless noted
# OVCAR-5 ovarian = conditions: 10 µM unless noted
# OVCAR-3 ovarian = conditions: 10 µM unless noted
# NCI/ADR-RES ovarian = conditions: 10 µM unless noted
# MDA-MB-435 melanoma = conditions: 10 µM unless noted
# MCF7 breast = conditions: 10 µM unless noted
# HCT-116 colon = conditions: 10 µM unless noted
# KM12 colon = conditions: 10 µM unless noted
# MDA-MB-231 breast = conditions: 10 µM unless noted
# UACC-62 melanoma = conditions: 10 µM unless noted
# SK-OV-3 ovarian = conditions: 10 µM unless noted
SMILES,growth (NCI-H23 lung),growth (NCI-H226 lung),growth (DU-145 prostate),growth (SF-268 CNS),growth (M14 melanoma),growth (HCT-15 colon),growth (SNB-75 CNS),growth (U251 CNS),growth (PC-3 prostate),growth (OVCAR-8 ovarian),growth (OVCAR-5 ovarian),growth (OVCAR-3 ovarian),growth (NCI/ADR-RES ovarian),growth (MDA-MB-435 melanoma),growth (MCF7 breast),growth (HCT-116 colon),growth (KM12 colon),growth (MDA-MB-231 breast),growth (UACC-62 melanoma),growth (SK-OV-3 ovarian)
O=C(N/N=C/c1ccc(N(CCCl)CCCl)cc1)c1cc(=O)[nH]c(=O)[nH]1,79.7%,5.48% (active),91.4%,95.2%,103%,97.8%,92.8%,98.2%,89.2%,93.5%,134%,115%,108%,116%,74.5%,90.7%,111%,,,
COc1cccc2c1C(=O)c1c(O)c3c(c(O)c1C2=O)CC(O)(/C(C)=N/NC(=O)CCC(=O)N/N=C(\C)C1(O)Cc2c(O)c4c(c(O)c2C(OC2CC(N)C(O)C(C)O2)C1)C(=O)c1c(OC)cccc1C4=O)CC3OC1CC(N)C(O)C(C)O1 (stereo unspecified),-44.8% [5 µM] (active),-68.1% [5 µM] (active),-30.5% [5 µM] (active),-17.3% [5 µM] (active),-55.7% [5 µM] (active),,-53.2% [5 µM] (active),-27% [5 µM] (active),-19.3% [5 µM] (active),13.1% [5 µM],-15.4% [5 µM] (active),-47.3% [5 µM] (active),71.8% [5 µM],-85.2% [5 µM] (active),2.38% [5 µM] (active),-31.5% [5 µM] (active),-29.8% [5 µM] (active),8.46% [5 µM] (active),-85.4% [5 µM] (active),-31.4% [5 µM] (active)
CNC(=O)Oc1cc(C(C)C)ccc1Sc1ccc(C(C)C)cc1OC(=O)NC,76.4%,83.2%,72.8%,60.2%,89.2%,28.6%,52.1%,46.2%,53.7%,66.9%,95.7%,69.2%,54.1%,4.24% (active),58.8%,66.5%,57.9%,58.4%,47.2%,80.1%

# — PubChem BioAssay (NCI)
